This passage reports Potency, outcome and activity change, negative = cytotoxicity results from PubChem BioAssay (Tox21).

The nature of experiment [1]: qHTS assay to identify small molecule agonists of the estrogen receptor alpha (ER-alpha) signaling pathway in the presence of an antagonist - cell viability counter screen (AID 1259386).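 Also: cells exposed to compounds for 22 h at 37 °C before the viability read; nearly all actives have a fitted effect of over 30% in size.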 Also: potency is read from the fitted curve at half-maximal effect. As to activity change, negative = cytotoxicity: series mostly up to about 92 µM. In a few lines: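 Viability counter screen using VM7Luc4E2 (full-length ER-alpha, four ERE-luciferase). The cells were treated with compounds alongside ICI-182,780 10.0nM for 22hr, and live-cell protease fluorescence was quantified with CellTiter-Fluor.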
A general note: Quantitative high-throughput screening tests each substance at several concentrations.

Experiment [2] concerns the target Progesterone receptor (Homo sapiens) (UniProt P06401). Put plainly: qHTS assay to identify small molecule agonists of the progesterone receptor (PR) signaling pathway (AID 1346784; calls by dose curve; also: nearly all actives have a fitted effect of over 30% in size; also: potency is read from the fitted curve at half-maximal effect). The method in brief:
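Agonist mode, quantitative HTS format in a HEK 293T line expressing a UAS-controlled beta-lactamase reporter; 16 hr compound exposure at 37C in 2% charcoal-stripped FBS, then LiveBLAzer B/G FRET fluorescence.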

Experiment [3] has the same target. Put plainly: qHTS assay to identify small molecule antagonists of the progesterone receptor (PR) signaling pathway (AID 1346795; active = well fitted inhibition curve with a large enough effect in the signal ratio in the repeat runs, not every such curve was filed as active; the % refers to the signal ratio; also: potency is read from the fitted curve at half-maximal effect). In a few lines: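 HEK293T PR-UAS-bla reporter cells in charcoal-stripped serum (2%) received compound after a 6 hr settling period, followed by R5020 agonist at 1 nM final; 16 hr incubation preceded the FRET substrate step and fluorescence measurement.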

A short description of experiment [4]: qHTS assay to identify small molecule antagonists of the progesterone receptor (PR) signaling pathway - cell viability counter screen (AID 1346798). Also: nearly all actives have a fitted effect of over 50% in size. Also: potency is read from the fitted curve at half-maximal effect. As to activity change, negative = cytotoxicity: series mostly up to about 92 µM. The method in brief: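 Same-well multiplex: after 16 hr at 37C with compound and R5020 stimulation, HEK293T cells carrying a UAS-bla reporter received LiveBLAzer substrate (2 hr RT), then CellTiter-Glo (30 min RT) for luminescent viability.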

Experiment [5] in a line: qHTS assay to identify small molecule agonists of the progesterone receptor (PR) signaling pathway - cell viability counter screen (AID 1346799; calls by dose curve; also: nearly all actives have a fitted effect of over 45% in size; also: potency is read from the fitted curve at half-maximal effect). The method in brief:
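Counter screen for cytotoxicity: compound-treated PR-UAS-bla HEK293T cells (16 hr, 37C, 5% CO2) were assayed with CellTiter-Glo, luminescence measured after 30 min at room temperature.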

The nature of experiment [6]: qHTS assay to identify small molecule antagonists of the TGF-beta/Smad signaling pathway - cell viability counter screen (AID 1346824). Also: nearly all actives have a fitted effect of over 50% in size. In a few lines: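 SBE-bla HEK 293T cells, incubated overnight, then compound plus 0.25 ng/mL TGF-beta1 (stock added) for 5 hr at 37 C. Viability was read in the same wells by CellTiter-Glo luminescence after 30 min at room temperature.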

Experiment [7] is described as follows: qHTS assay to identify small molecule agonists of the TGF-beta/Smad signaling pathway - cell viability counter screen (AID 1346829). Also: nearly all actives have a fitted effect of over 45% in size. Also: potency is read from the fitted curve at half-maximal effect. As to activity change, negative = cytotoxicity: top concentration of the series differs between compounds. In a few lines: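 HEK 293T SBE-bla line, 5 hr compound exposure at 37 C, multiplexed CellTiter-Glo viability read by luminescence.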
The nature of experiment [8]: qHTS assay to identify small molecule agonists of the TGF-beta/Smad signaling pathway (AID 1346859; active = well fitted activation curve with a large enough effect in the signal ratio in the repeat runs, not every such curve was filed as active; the % refers to the signal ratio; also: series mostly up to about 77 µM). The method in brief: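 Smad-responsive beta-lactamase reporter cells (HEK 293T) received compounds from DMSO stocks after overnight attachment, were incubated 5 hr, then treated 2 hr with FRET substrate before dual-emission fluorescence measurement (405 nm excitation).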

Experiment [9] addresses Thyrotropin-releasing hormone receptor (Homo sapiens) (UniProt P34981). Nature of the experiment: qHTS assay to identify small molecule antagonists of the thyrotropin-releasing hormone receptor (TRHR) signaling pathway (AID 1346877; active = well fitted inhibition curve with a large enough effect in the repeat runs, not every such curve was filed as active; also: series mostly up to about 51 µM). The method in brief: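 Following an 18 h incubation at 37 °C and a 2 h calcium dye load, TRHR-HEK293 cells were exposed to compound (5 min, room temperature) and challenged with TRH, 1 nM final.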

Experiment [10] has the same target. Put plainly: qHTS assay to identify small molecule agonists of the thyrotropin-releasing hormone receptor (TRHR) signaling pathway (AID 1346891; calls by dose curve; also: potency is read from the fitted curve at half-maximal effect;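 as to activation: HEK293 cells expressing TRHR with calcium dye readout; series mostly up to about 58 µM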). In a few lines:
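Agonist-mode calcium mobilisation screen: TRHR-transfected HEK293 cells cultured overnight (18 h), dye-loaded for 2 h at 37 °C, exposed to compounds, and monitored by fluorescence for 3 min.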

Values joined by “and” are separate entries in the source; they are usually repeats but may differ in a detail not shown here. Equal entries are not always repeated. Inconclusive results are not listed. Some structures have more than one record in an assay (separate samples or runs), and their calls can disagree. Active and inactive are the calls of the source. Unless noted, calls follow the shape of the dose curve; as a rule, active = well fitted curve in the direction sought with a large enough effect in the repeat runs; inconclusive = weak or mixed curves; inactive = no such curve, though single readings can be large; an effect the other way counts as inactive or inconclusive.
% is scaled to controls: 0 for no effect and ±100 for the full control effect.

Progesterone receptor (Homo sapiens), sequence (P06401 whole entry, looked up): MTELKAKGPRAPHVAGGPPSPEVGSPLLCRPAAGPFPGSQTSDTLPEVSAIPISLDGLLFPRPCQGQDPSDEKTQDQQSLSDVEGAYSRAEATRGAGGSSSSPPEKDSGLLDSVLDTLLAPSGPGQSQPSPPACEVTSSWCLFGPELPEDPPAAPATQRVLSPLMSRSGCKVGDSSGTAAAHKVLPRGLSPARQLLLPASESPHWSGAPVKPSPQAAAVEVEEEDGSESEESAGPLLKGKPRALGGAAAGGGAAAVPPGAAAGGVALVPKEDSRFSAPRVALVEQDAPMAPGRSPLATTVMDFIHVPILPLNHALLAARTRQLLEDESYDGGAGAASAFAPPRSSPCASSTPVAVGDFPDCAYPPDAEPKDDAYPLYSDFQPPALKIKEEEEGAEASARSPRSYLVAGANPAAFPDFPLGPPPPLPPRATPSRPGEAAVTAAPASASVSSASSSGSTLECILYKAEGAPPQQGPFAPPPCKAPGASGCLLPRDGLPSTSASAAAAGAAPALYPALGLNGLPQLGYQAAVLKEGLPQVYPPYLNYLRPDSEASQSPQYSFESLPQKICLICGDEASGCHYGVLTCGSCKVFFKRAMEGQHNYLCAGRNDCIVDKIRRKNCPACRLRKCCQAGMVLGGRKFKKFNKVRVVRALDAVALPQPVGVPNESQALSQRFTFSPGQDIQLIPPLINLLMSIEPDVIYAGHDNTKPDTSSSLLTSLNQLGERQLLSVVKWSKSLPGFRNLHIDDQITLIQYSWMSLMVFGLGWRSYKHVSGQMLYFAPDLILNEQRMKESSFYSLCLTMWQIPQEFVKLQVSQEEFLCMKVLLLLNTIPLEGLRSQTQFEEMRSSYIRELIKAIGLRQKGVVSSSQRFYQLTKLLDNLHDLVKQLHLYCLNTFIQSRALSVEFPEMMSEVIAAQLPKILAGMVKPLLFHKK
Thyrotropin-releasing hormone receptor (Homo sapiens), sequence (P34981 whole entry, looked up): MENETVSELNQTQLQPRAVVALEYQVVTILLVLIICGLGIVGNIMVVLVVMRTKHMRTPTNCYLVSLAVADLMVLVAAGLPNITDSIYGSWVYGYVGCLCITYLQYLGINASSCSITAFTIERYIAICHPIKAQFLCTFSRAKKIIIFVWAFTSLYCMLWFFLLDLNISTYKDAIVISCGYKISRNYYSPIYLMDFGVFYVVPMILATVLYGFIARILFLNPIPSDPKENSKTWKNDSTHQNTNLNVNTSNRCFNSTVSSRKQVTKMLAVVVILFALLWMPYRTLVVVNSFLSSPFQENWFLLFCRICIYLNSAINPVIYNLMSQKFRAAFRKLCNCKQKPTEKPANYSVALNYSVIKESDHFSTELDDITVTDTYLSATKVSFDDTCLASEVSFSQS

As to `NCc1cccc(CN)c1`, the Potency entry in [1], in experiment [2], in [3], in experiment [4], in experiment [5] and in [6] was “inactive” throughout. The Potency result in experiment [7] and in [10] was “inactive” in each case. For the same molecule, the result in [8] and in experiment [9] was inactive.

As to `O=[N+]([O-])C(CO)(CO)CO`, the Potency entry in experiment [1], in experiment [2], in [3], in [4], in experiment [6] and in experiment [7] was “inactive” each time. In [10], the Potency result is “inactive”. Besides, the call in [8] and in experiment [9] was inactive.

In the case of `S=c1nc[nH]c2nc[nH]c12`, the Potency result in experiment [1], in experiment [2] and in experiment [10] was “inactive” throughout. For the same molecule, the Potency in experiment [4] is 8.41 µM (active). Besides, the call in [8] and in experiment [9] was inactive.

As to `C=C1CC[C@H](O)CC1=C/C=C1\CCC[C@]2(C)[C@@H]([C@H](C)/C=C/[C@H](C)C(C)C)CC[C@@H]12`, the Potency result in [2], in experiment [4], in experiment [6] and in experiment [7] was “inactive” each time. The result in experiment [8] was inactive.

As for `CCCCCCCCCCCCN`, the Potency result in experiment [1], in [2], in experiment [3] and in experiment [4] was “inactive” each time. The Potency entry in [7] is “inactive and 21.9 µM (active)”; in experiment [10], “inactive and 38.9 µM (active)”. Moreover, the molecule was called inactive in experiment [8] and in experiment [9].

As to `CCOC(=O)C1OC1c1ccccc1` (stereo unspecified), the Potency entry in [1], in experiment [2], in experiment [3], in experiment [4], in experiment [6] and in experiment [7] was “inactive” throughout. Also, the Potency entry in experiment [10] was “inactive”. Besides, the call in [8] and in experiment [9] was inactive.

In the case of `CCCCNC(N)=O`, the Potency result in [1], in [2], in experiment [3], in experiment [4], in experiment [6] and in experiment [7] was “inactive” each time. Also, the Potency entry in [10] is “inactive”. Also, the molecule was classed as inactive in experiment [8] and in [9].

`NC(=O)NNc1ccccc1`: the Potency result in [1], in [2], in [3], in experiment [4], in experiment [6] and in experiment [7] was “inactive” throughout. In addition, the Potency entry in [10] is “inactive”. Also, the call in experiment [8] and in experiment [9] was inactive.

As to `COC(=O)Nc1nc2ccc(Sc3ccccc3)cc2[nH]1`, the Potency entry in experiment [1], in experiment [2], in [4], in [6], in experiment [7] and in [10] was “inactive” throughout. Besides, the molecule was classed as inactive in [8] and in [9].

Consider `O=S(=O)(O)c1cc(S(=O)(=O)O)c2c(N=Nc3ccccc3)c(O)ccc2c1`, for which the Potency in experiment [1] was 61.4 µM (active) and 27.3 µM (active). Besides, the Potency result in experiment [2], in experiment [3], in experiment [4], in [6], in experiment [7] and in experiment [10] was “inactive” throughout. The outcome in experiment [8] and in [9] was inactive.

Consider `CC1CC(OC(=O)c2ccccc2O)CC(C)(C)C1` (stereo unspecified), for which the Potency result in experiment [1], in [2], in [4], in experiment [5], in [6] and in experiment [7] was “inactive” throughout. Besides, in experiment [10], the Potency result was “inactive”. Further, the result in [8] and in experiment [9] was inactive.

Take `C=C(C)C(=O)OCCCCCCCCCCCC`: the Potency result in experiment [1], in experiment [2], in [3], in [4], in experiment [6] and in experiment [7] was “inactive” in each case. For the same molecule, the Potency result in experiment [10] was “inactive”. In addition, the molecule was classed as inactive in experiment [8] and in experiment [9].

For the molecule `CC(C)NCC(O)COc1cccc2ccccc12` (stereo unspecified), the Potency entry in experiment [1], in experiment [2], in experiment [3], in [6] and in experiment [7] was “inactive” in each case. Further, the Potency in experiment [4] was 30.9 µM (active) and 27.3 µM (active); in experiment [10] it was “inactive and 43.7 µM (active)”. Also, the outcome in [8] and in [9] was inactive.

For `CC1(C)O[C@@H]2C[C@H]3[C@@H]4C[C@H](F)C5=CC(=O)CC[C@]5(C)[C@H]4[C@@H](O)C[C@]3(C)[C@]2(C(=O)CO)O1`, the Potency result in experiment [1], in [3], in experiment [4], in [6], in [7] and in [10] was “inactive” throughout. The Potency in [2] is 5.4 nM (active) and 6 nM (active). Further, the molecule was classed as inactive in [8] and in experiment [9].

Regarding `CC1COc2ccccc2N1C(=O)C(Cl)Cl` (stereo unspecified), the Potency result in [1], in [2], in experiment [6], in experiment [7] and in [10] was “inactive” throughout. Further, the Potency in [3] is 30.6 µM (active) and 24.3 µM (active). For the same molecule, the call in [8] and in experiment [9] was inactive.

Regarding `CCCCOCCOCCOC(=O)CCCCC(=O)OCCOCCOCCCC`, the Potency result in experiment [1], in [2], in experiment [3], in experiment [4], in experiment [6] and in [7] was “inactive” in each case. In experiment [10], the Potency entry is “inactive”. In addition, the result in experiment [8] and in experiment [9] was inactive.

As to `O=Nc1ccc(O)cc1`, the Potency in experiment [1] was 47.4 µM (active) and inactive. For the same molecule, the Potency entry in experiment [4], in experiment [5], in [6], in [7] and in experiment [10] was “inactive” each time. The molecule was called inactive in experiment [8] and in experiment [9].

With `CC(C)n1c(/C=C/[C@@H](O)C[C@@H](O)CC(=O)O)c(-c2ccc(F)cc2)c2ccccc21`, the Potency result in experiment [1], in [2], in experiment [6], in experiment [7] and in [10] was “inactive” throughout. Further, the Potency in experiment [5] was 0.77 µM (active). Also, the molecule was called inactive in [8] and in experiment [9].

For the molecule `COC(=O)c1ccccc1O`, the Potency result in [1], in experiment [2], in experiment [4], in [6], in experiment [7] and in experiment [10] was “inactive” in each case. Further, the molecule was classed as inactive in experiment [8] and in [9].

In the case of `OCC#CCO`, the Potency result in [1], in experiment [2], in [3], in experiment [4], in experiment [6] and in [7] was “inactive” in each case. The Potency entry in experiment [10] is “inactive”. The molecule was called inactive in experiment [8] and in experiment [9].

On to `CCC(=O)O`, for which the Potency result in [1], in experiment [4], in experiment [6] and in [7] was “inactive” in each case. In addition, the activity change, negative = cytotoxicity in [5] is -3.72% [at 19 µM] (inactive). The result in experiment [8] was inactive.

As for `CC1Cc2ccccc2N1NC(=O)c1ccc(Cl)c(S(N)(=O)=O)c1` (stereo unspecified), the Potency entry in [1], in experiment [2], in experiment [3], in experiment [4], in [6] and in experiment [7] was “inactive” throughout. For the same molecule, in [10], the Potency entry is “inactive”. Further, the molecule was called inactive in [8] and in experiment [9].

In the case of `CC(C)(N=C=O)c1cccc(C(C)(C)N=C=O)c1`, the Potency result in [1], in experiment [2], in experiment [3], in experiment [4], in experiment [6] and in [7] was “inactive” throughout. In experiment [10], the Potency result was “inactive”. Besides, the molecule was classed as inactive in experiment [8] and in experiment [9].

For the molecule `O=C(c1ccc(O)cc1)c1ccc(O)cc1O`, the Potency entry in experiment [1], in experiment [2], in [6], in experiment [7] and in [10] was “inactive” each time. Further, the Potency in experiment [3] is 19.5 µM (active). Further, the molecule was classed as inactive in [8] and in experiment [9].

As to `Cc1cc(O)c2c(c1)C(=O)c1cc(O)cc(O)c1C2=O`, the Potency in [1] is 15.4 µM (active); in experiment [3], 29.9 µM (active) and 27.3 µM (active). In addition, the Potency entry in [2], in experiment [4], in [6], in [7] and in experiment [10] was “inactive” throughout. The molecule was classed as inactive in [9].

Regarding `CN(C)c1ccc(C(=N)c2ccc(N(C)C)cc2)cc1`, in experiment [1], the Potency was 30.3 µM (active) and 20.9 µM (active). In addition, the Potency result in experiment [2], in experiment [4], in experiment [6] and in experiment [7] was “inactive” throughout. Further, the molecule was called inactive in [8] and in experiment [9].

With `CCOC(=O)[C@H](CCc1ccccc1)N[C@@H](C)C(=O)N1Cc2ccccc2C[C@H]1C(=O)O`, the Potency result in experiment [1], in experiment [2], in experiment [4], in [5], in [6] and in [7] was “inactive” in each case. For the same molecule, the outcome in [8] was inactive.

Regarding `O=C(Oc1ccccc1)c1ccc(O)cc1`, the Potency result in [1], in experiment [2], in [4], in experiment [6], in [7] and in [10] was “inactive” in each case. In addition, the Potency in [3] was 61.1 µM (active). Also, the outcome in experiment [8] and in [9] was inactive.
